In PubChem BioAssay AID1030 (National Center for Advancing Translational Sciences (NCATS), 2008):
In all, about 220,000 compounds went through this assay and about 16,000 (7.3%) were called active. Not shown: some 25% with an inconclusive outcome. The list comes from a sample in which actives are over-represented; it also holds similar structures and randomly drawn compounds. Unmarked numbers belong to inactive results. The call rests on the fitted dose curve; in most records, active means well fitted inhibition curve with a large enough effect (not every such curve was filed as active); inconclusive means small, poorly fitted or top-dose-only effect, or another doubt; inactive means no such curve, though single readings can be large or run the other way.

What follows are compounds tested against Aldehyde dehydrogenase 1A1 (Homo sapiens) (UniProt P00352) (assay: qHTS Assay for Inhibitors of Aldehyde Dehydrogenase 1 (ALDH1A1)). Details: Purified ALDH1A1, NADH fluorescence, propionaldehyde substrate; series mostly up to 75.3 µM; activity, negative = inhibition: at the top concentration.
Aldehyde dehydrogenase 1A1 (Homo sapiens), sequence (P00352 whole entry, looked up): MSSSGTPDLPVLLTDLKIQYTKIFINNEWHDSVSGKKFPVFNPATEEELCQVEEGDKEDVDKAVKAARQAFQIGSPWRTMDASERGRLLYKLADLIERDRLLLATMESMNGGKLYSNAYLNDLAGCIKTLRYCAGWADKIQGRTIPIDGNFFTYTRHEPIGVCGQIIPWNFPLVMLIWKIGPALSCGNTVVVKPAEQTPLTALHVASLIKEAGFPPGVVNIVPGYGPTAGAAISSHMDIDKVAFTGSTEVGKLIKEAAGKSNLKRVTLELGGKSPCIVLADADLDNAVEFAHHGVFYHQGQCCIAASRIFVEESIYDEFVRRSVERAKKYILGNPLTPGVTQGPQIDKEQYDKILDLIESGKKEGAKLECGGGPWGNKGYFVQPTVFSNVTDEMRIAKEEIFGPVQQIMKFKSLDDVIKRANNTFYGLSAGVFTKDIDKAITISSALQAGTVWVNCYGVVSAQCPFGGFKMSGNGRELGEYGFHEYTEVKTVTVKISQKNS
Potency means the concentration at half of the fitted maximal effect.
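Wherever activity, negative = inhibition is given: plate controls were no enzyme wells and a reference inhibitor.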

Row | SMILES | activity, negative = inhibition [%] | Potency
1 | COc1ccccc1-c1nc(SC)n[nH]1 | 2.27 | –
2 | COc1ccc(NC(=O)CN2CCN(S(=O)(=O)c3ccc(F)cc3)CC2)cc1Cl | -1.89 | –
3 | Nc1ncnc(Nc2cccc(Cl)c2Cl)n1 | -11.2 | –
4 | COC(=O)CNC(=O)c1ccccc1F | 12.2 | –
5 | Cc1ccc(C(=O)NCC(=O)O)cc1S(=O)(=O)N1CCCCC1 | 2.98 | –
6 | COc1cccc(OCC(O)CN2CCN(CCO)CC2)c1 (stereo unspecified) | -0.354 | –
7 | Cc1ccc(NC(=O)c2ccccn2)cc1S(=O)(=O)N1CCOCC1 | -1.07 | –
8 | CCOC(=O)C1C(=O)NCC1c1ccccc1 (stereo unspecified) | 6.09 | –
9 | CCOc1ccc(-n2c(N)c(C(=O)NCC3CCCO3)sc2=S)cc1 (stereo unspecified) | – | 15.8 µM (active)
10 | O=C(CSc1ncnc2c1nnn2Cc1ccc(F)cc1)NC1CCCC1 | 5.38 | –
11 | Cc1c(C(=O)NCc2ccccc2)cnn1-c1ccccc1 | -13.2 | –
12 | O=C(O)CSc1nnc(-c2ccc3c(c2)OCO3)n1-c1ccccc1 | 6.9 | –
13 | Cc1cccn2c(CN(C)C3CCCc4ccccc43)c(C(=O)N3CCOCC3)nc12 (stereo unspecified) | -12.9 | –
14 | O=C(O)CCN(Cc1ccccc1)S(=O)(=O)c1c(Cl)cccc1Cl | -4.7 | –
15 | CCOC(=O)CN1C(=O)C(=O)c2cc(C)ccc21 | – | 0.178 µM (active)
16 | CC(C)CNC(=O)C(=O)Nc1ccc(N(C)C)cc1 | 1.43 | –
17 | CC(=O)c1cnc(-c2ccccc2)s1 | -9.73 | –
18 | Cc1cc2nc(C)n(CCCNC(=O)Nc3ccccc3)c2cc1C | 3.27 | –
19 | CCOC(=O)c1cc2c(nc1NC(=S)Nc1ccccc1)CC(C)(CC)OC2 (stereo unspecified) | – | 12.6 µM (active)
20 | CCOC(=O)c1cc(C)nc(S(C)(=O)=O)c1C#N | 1.72 | –
21 | COCCOC(=O)C1=C(C)NC(=O)NC1c1ccc(Cl)cc1 (stereo unspecified) | -3.24 | –
22 | CN1CCN(c2ccc(CNS(=O)(=O)c3cccc(F)c3)cc2)CC1 | 4.18 | –

Row | SMILES | activity, negative = inhibition [%] | Potency
23 | Cc1nc([N+](=O)[O-])nn1C12CC3CC(CC(Br)(C3)C1)C2 | – | 8.91 µM (active)
24 | O=C(Nc1ccccc1Cl)c1ccc2nsnc2c1 | 0.565 | –
25 | CNS(=O)(=O)c1ccc(NC(=O)C2CC(=O)N(c3ccc(Cl)cc3)C2)cc1 (stereo unspecified) | 5.48 | –
26 | C/C=C/c1ccc(OCCOc2ccc(C=O)cc2OC)c(OC)c1 | 1.06 | –
27 | COc1ccccc1C(=O)CSc1cccc[n+]1[O-] | – | 14.1 µM (active)
28 | C=CCn1c(-c2ccc3[nH]c(C)c(C)c3c2)n[nH]c1=S | – | 12.6 µM (active)
29 | COC(=O)CCNc1ccc2c(c1)OCCO2 | 1.06 | –
30 | CC(=O)N1CCN(S(=O)(=O)c2c(F)cc(F)c(Cl)c2F)CC1 | 8.19 | –
31 | CCCCCCSc1nsc(N)n1 | 4.63 | –
32 | COc1cccc(/C=C2\SC(=N)N(c3ccc(F)cc3)C2=O)c1 | 4.62 | –
33 | COC(=O)c1cc(NC(=O)c2nn(C)c(=O)c3ccccc23)cc(C(=O)OC)c1 | -2.63 | –
34 | O=C(COC(=O)CC1CC2CCC1C2)NC(=O)NC1CCCC1 (stereo unspecified) | -3.73 | –
35 | CCCOc1ccc(NC(=O)CC2C(=O)N(C)C(=S)N2Cc2ccc3c(c2)OCO3)cc1 (stereo unspecified) | 4.02 | –
36 | NS(=O)(=O)c1ccc(NC(=O)COC(=O)CCc2c[nH]c3ccccc23)cc1 | -1.24 | –
37 | CC(C)C1=CC2=CC[C@H]3[C@](C)(C(=O)O)CCC[C@]3(C)C2CC1 (stereo partly specified) | -11 | –
38 | CCCCCCCC[C@@H](O)/C=C/C=C/C=C\[C@@H](O)CCCC(=O)O | 12.3 | –
39 | COc1ccc(C)cc1NC(=O)Nc1ccccc1SC | -5.22 | –
40 | O=C(C1CCCO1)N1CCN(C(=S)NC2CC2)CC1 (stereo unspecified) | -0.777 | –
41 | COc1ccc(C(=O)Nc2c(Cl)cc(Cl)cc2C(=O)N2CCC(C)CC2)cc1 | 5.74 | –
42 | COc1ccc(-c2ccc(CCC(=O)O)n2NC(=O)c2ccc(C(C)(C)C)cc2)cc1 | – | 2.24 µM (active)
43 | CC(C)N(C(=O)Cn1cc(SCC(=O)N2CCCC2)c2ccccc21)C(C)C | 4.74 | –
44 | Clc1ccc(C2=CSC3=Nc4cccc5cccc(c45)N23)cc1 | – | 7.94 µM (active)

Row | SMILES | activity, negative = inhibition [%] | Potency
45 | Cc1cccc(C(=O)N2CCc3c([nH]c4ccccc34)C2CC(C)C)n1 (stereo unspecified) | 3.83 | –
46 | COc1cccc(OC)c1C(=O)OCC(=O)/C(C#N)=C(\C)N | 1.21 | –
47 | O=C(CCSc1ccccc1)N1CCN(c2ccccc2F)CC1 | -54.1 | –
48 | O=C(NC(=S)Nc1ccc(NC(=O)c2cccs2)cc1)c1ccc([N+](=O)[O-])cc1 | -13.7 | –
49 | COCc1c(C(=O)OCc2c(C)noc2C)oc2ccccc12 | -8.05 | –
50 | COc1ccc(C(CC(=O)O)NC(=O)Cc2ccccc2)cc1 (stereo unspecified) | 5.83 | –
51 | CCNC(=O)c1ccc(OCC(=O)Nc2ccc(F)cc2)c(OC)c1 | 2.14 | –
52 | CCN(CC)S(=O)(=O)c1ccc(NC(=O)c2cccnc2Cl)c(NC(=O)c2cccnc2Cl)c1 | – | 7.08 µM (active)
53 | S=c1[nH]nc(SCc2ccccc2Cl)c2[nH]cnc12 | – | 0.0316 µM (active)
54 | CCOC(=O)/C(=N\Nc1ccccc1Cl)N(C)C1CCS(=O)(=O)C1 (stereo unspecified) | 8.1 | –
55 | O=C(CCC(=O)OCc1ccc(Cl)cc1)Nc1ccccc1 | -1.17 | –
56 | Cc1ccc(C)c(NC(=O)CCC(=O)N/N=C2/CC(=O)CC(C)(C)C2)c1 | -0.74 | –
57 | Nc1c(NCCc2ccccc2)c2ccccc2oc1=O | -7.28 | –
58 | CCOC(=O)c1ccccc1NC(=O)CSc1nc2ccccc2c(=O)[nH]1 | -3.53 | –
59 | Cc1cc(C)n2nc(SCC(N)=O)nc2n1 | 10.8 | –
60 | CCOC(=O)CSc1nc2c(c(=O)n(C)c(=O)n2C)n1Cc1ccccc1F | – | 39.8 µM (active)
61 | Cc1cccc(C(=O)OC(C)CN2CCN(C)CC2)c1 (stereo unspecified) | 3.82 | –
62 | COc1ccc(C(c2nnnn2C2CCCCC2)N2CCN(c3ccccc3F)CC2)cc1 (stereo unspecified) | -12.1 | –
63 | C/C(=N\NC(=O)c1cccnc1)c1ccc(-n2ccnc2)cc1 | 8.66 | –
64 | COc1ccc(/C=C(/NC(=O)c2ccc(C)cc2)c2nc3ccccc3[nH]2)cc1OC | 0.538 | –
65 | COC(=O)C1=C(C)NC(=O)NC1/C=C/c1ccccc1 (stereo unspecified) | 4.26 | –
66 | CCN(CC)c1ccc(/C=N/Nc2nc(C)cc(C)n2)c(O)c1 | 2.46 | –

Row | SMILES | activity, negative = inhibition [%] | Potency
67 | CN(C)CCCCCN(C)Cc1cc2ccccc2o1 | 1.86 | –
68 | COc1ccc(C2=CC(c3cccc(OC)c3)n3nnnc3N2)cc1 (stereo unspecified) | 3.52 | –
69 | CC(=O)c1ccc(-c2nnc(CCC(=O)N(C)Cc3cnc4ccccn34)o2)s1 | -2.91 | –
70 | O=C(COc1ccccc1[N+](=O)[O-])NC1CC1 | -0.186 | –
71 | CC(C)C(NC(=O)C1CCC(C(C)(C)C)CC1)C(=O)NCCCN1CCCCC1 (stereo unspecified) | 1.26 | –
72 | Nc1ccccc1Sc1cc(Cl)nnc1Cl | – | 25.1 µM (active)
73 | O=C(Nc1ccc(N2CCOCC2)cc1)c1ccc(-c2ccccc2[N+](=O)[O-])o1 | -15.3 | –
74 | CCOc1cccc(-c2nn3c(-c4ccccn4)nnc3s2)c1 | 3.69 | –
75 | COC(=O)CNC(=O)c1ccc2c(c1)S(=O)(=O)c1ccccc1C2=O | – | 11.2 µM (active)
76 | O=C(Nc1ccncc1)c1ccccc1[N+](=O)[O-] | 3.73 | –
77 | Cc1cccc(NC(=O)c2ccc3nsnc3c2)c1C | -4.39 | –
78 | Nc1nc(NC(=O)/C=C/c2ccc(F)cc2)nn1-c1ccccc1 | 11.2 | –
79 | COc1ccc(Nc2nc(N)nc(CSC(=S)N3CCC(C)CC3)n2)cc1 | – | 3.16 µM (active)
80 | Nc1nonc1C(=O)NCCc1ccccc1 | 0.527 | –
81 | O=C(CN1CCN(c2ncccn2)CC1)Nc1ccccc1C(F)(F)F | 3.02 | –
82 | CCCN1CCN(CCCNC(=O)CN2C(=O)COc3ccccc32)CC1 | -0.825 | –
83 | O=C(Nc1nnc(Cc2ccc(Cl)cc2)s1)c1cccnc1 | -0.189 | –
84 | CCOC(=O)c1c(Cc2ccc(Cl)cc2)c[nH]c1C | -2.42 | –
85 | NC1=C([N+](=O)[O-])C(c2ccccc2)C2=C(CCCC2=O)O1 (stereo unspecified) | -2.58 | –
86 | Cc1ccc(NC(=O)C2CCCN(S(=O)(=O)c3c(C)noc3C)C2)c(C)c1 (stereo unspecified) | 8.3 | –
87 | COc1cccc(CNC(=O)CCC2CCCN(C(=O)c3ccoc3C)C2)c1 (stereo unspecified) | – | 22.4 µM (active)
88 | O=C(O)c1ccc2c3c(cccc13)C(=O)N(OS(=O)(=O)c1ccccc1)C2=O | -18.5 | –

Row | SMILES | activity, negative = inhibition [%] | Potency
89 | c1csc(-c2nnc(COc3ccc4c(c3)OCO4)o2)c1 | -8.68 | –
90 | CC1CCCN(C(=O)c2ccc3c(c2)C(=O)N(CCC2=CCCCC2)C3=O)C1 (stereo unspecified) | – | 0.501 µM (active)
91 | CCOC(=O)N1CCN(C(=O)Cn2cnc3ccccc3c2=O)CC1 | -6.76 | –
92 | Cc1cccc(C(=O)OCC(=O)NCC(C)C)c1O | 4.6 | –
93 | CC(C)(C)NC(=O)C(=O)NN=C1CCCCCCC1 | 6.41 | –
94 | CN(C)/C=C/C(=O)c1cnc2sccn2c1=O | 6.38 | –
95 | CC1=NN(C(=O)CCCc2ccccc2)C(O)(C(F)(F)F)C1 (stereo unspecified) | 0.404 | –
96 | Fc1ccc(OCc2nn3c(Cn4nnc5ccccc54)nnc3s2)cc1 | – | 22.4 µM (active)
97 | O=C(Nc1ccn(Cc2ccccc2)n1)c1n[nH]c([N+](=O)[O-])c1Cl | -1.46 | –
98 | CCN1CCN(CC(=O)c2cc(OC)c(OC)c(OC)c2)CC1 | – | 28.2 µM (active)
99 | Cc1ccccc1NC(=O)c1nn(-c2ccc(F)c(F)c2)ccc1=O | 0.92 | –
100 | Cn1sc(=O)c2cc(S(=O)(=O)NC3CC3)ccc21 | – | 0.501 µM (active)
101 | CC(=O)c1ccc2c(c1)OCCOCCOc1ccc(C(C)=O)cc1OCCOCCO2 | 5.45 | –
102 | COc1ccc(C(F)(F)F)cc1N/C=C\c1nnnn1-c1ccc(C)cc1 | – | 25.1 µM (active)
103 | COCCn1c(Cc2cccn2C)nnc1SCC(=O)Nc1nccs1 | -8.29 | –
104 | CCCCOc1ccc(C(=O)NCc2ccco2)cc1 | 6.18 | –
105 | CCC(=O)Nc1ccc2c(c1)nc(CCN1CCN(C)CC1)n2C | 10.7 | –
106 | O=C(Nc1ccccc1N1CCN(C(=O)c2ccccc2)CC1)c1ccc2c(c1)OCO2 | – | 10 µM (active)
